Measured values as given in PubChem BioAssay (Tox21).
Records with an inconclusive call do not appear. Activity calls are given as the source filed them. Calls come from the whole dose curve; as a rule, active = well fitted curve in the direction sought with a large enough effect in the repeat runs; inconclusive = weak or mixed curves; inactive = no such curve, though single readings can be large; an effect the other way counts as inactive or inconclusive.

What was measured:
[1] = A CellTox Green Cytotoxicity Assay to monitor cytotoxicity in HEK293 cells - 32 hour (AID 1224881); note: nearly all actives have a fitted effect of over 40% in size; note: potency is the fitted concentration of half-maximal effect
How it was run: (§1)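 Cells (HEK293, 600/well) and dye reagent are dispensed together. After 5 h at 37 C, 23 nL compound is pinned in. Plates stay at 37 C for 40 h with fluorescence read at 0h, 8h, 16h, 24h, 32h and 40h.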

[2] = A CellTox Green Cytotoxicity Assay to monitor cytotoxicity in HepG2 cells - 0 hour (AID 1224882); note: nearly all actives have a fitted effect of over 35% in size
How it was run: (§2)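 Cells and non-lytic dye reagent are dispensed together (600 HepG2 cells/well) and incubated 5 h before DMSO compound transfer. Kinetic fluorescence is then recorded in the same wells during 40 h at 37 C.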

[3] = A CellTox Green Cytotoxicity Assay to monitor cytotoxicity in HepG2 cells - 32 hour (AID 1224883); note: nearly all actives have a fitted effect of over 50% in size; note: potency is the fitted concentration of half-maximal effect
How it was run: as §2

[4] = A CellTox Green Cytotoxicity Assay to monitor cytotoxicity in HEK293 cells - 8 hour (AID 1224884); note: nearly all actives have a fitted effect of over 35% in size
How it was run: as §1

[5] = qHTS RealTime-Glo MT Cell Viability Assay in HepG2 cells - 16 hour (AID 1224885); note: nearly all actives have a fitted effect of over 50% in size
How it was run: (§3)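 Cell number in HepG2 cultures estimated from NanoLuc luminescence generated by metabolic reduction of a prosubstrate by living cells. The homogeneous, nonlytic format allowed repeated reads at 0, 8, 16, 24, 32 and 40 h of compound exposure.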

[6] = qHTS RealTime-Glo MT Cell Viability Assay in HEK293 cells - 24 hour (AID 1224886); note: nearly all actives have a fitted effect of over 50% in size; note: potency is the fitted concentration of half-maximal effect; for activity change, negative = cytotoxicity: top concentration of the series differs between compounds
How it was run: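 Homogeneous bioluminescent viability format in HEK293 cells (600 cells/well). Following 5 h at 37 C/5% CO2, 23 nL compound was pintooled; the signal was measured repeatedly during 40 h incubation.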

[7] = qHTS RealTime-Glo MT Cell Viability Assay in HEK293 cells - 8 hour (AID 1224887); note: top concentration of the series differs between compounds; nearly all actives have a fitted effect of over 50% in size
How it was run: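 Real-time viability in HEK293: signal arises when living cells convert a prosubstrate for NanoLuc in the medium, so luminescence tracks viable cell number. Compound (23 nL, DMSO) added 5 h post-seeding; kinetic reads at 0–40 h, 37 C.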

[8] = A CellTox Green Cytotoxicity Assay to monitor cytotoxicity in HEK293 cells - 16 hour (AID 1224888); note: nearly all actives have a fitted effect of over 35% in size
How it was run: as §1

[9] = qHTS RealTime-Glo MT Cell Viability Assay in HepG2 cells - 0 hour (AID 1224889); note: nearly all actives have a fitted effect of over 50% in size; note: potency is the fitted concentration of half-maximal effect
How it was run: as §3

[10] = A CellTox Green Cytotoxicity Assay to monitor cytotoxicity in HepG2 cells - 8 hour (AID 1224890); note: nearly all actives have a fitted effect of over 45% in size
How it was run: as §2
% is set by controls: 0 for no effect and ±100 for the full control effect.

C[N+](=O)[O-]
inactive: Potency [1] | outcome [2] | Potency [3] | Potency [4] | Potency [5] | Potency [6] | Potency [7] | Potency [8] | Potency [9] | Potency [10]

COCC(=O)N(c1c(C)cccc1C)N1CCOC1=O
inactive: Potency [1] | outcome [2] | Potency [3] | Potency [4] | Potency [5] | Potency [6] | Potency [7] | Potency [8] | Potency [9] | Potency [10]

Nc1cnn(-c2ccccc2)c(=O)c1Cl
inactive: Potency [1] | outcome [2] | Potency [3] | Potency [4] | Potency [5] | Potency [6] | Potency [7] | Potency [8] | Potency [9] | Potency [10]

CC(C)COP(=O)(OCC(C)C)OCC(C)C
inactive: Potency [1] | outcome [2] | Potency [3] | Potency [4] | Potency [5] | Potency [6] | Potency [7] | Potency [8] | Potency [9] | Potency [10]

O=C1c2ccccc2C(=O)c2ccccc21
inactive: cytotoxicity increase [1] 6.55% [at 15.8 µM] | cytotoxicity [2] 5.37% [at 15.8 µM] | cytotoxicity increase [3] 7.1% [at 15.8 µM] | cytotoxicity increase [4] 6.23% [at 15.8 µM] | activity change, negative = cytotoxic [5] 1.58% [at 15.8 µM] | activity change, negative = cytotoxicity [6] 20.7% [at 15.8 µM] | activity change, negative = cytotoxicity [7] 16.6% [at 15.8 µM] | activity change [8] 5.38% [at 15.8 µM, active compounds read high] | activity change, negative = cytotoxicity [9] 6.06% [at 15.8 µM] | cytotoxicity increase [10] 19.4% [at 15.8 µM]

ClC(Cl)(Cl)C(Cl)(Cl)Cl
inactive: Potency [1] | outcome [2] | Potency [3] | Potency [4] | Potency [5] | Potency [6] | Potency [7] | Potency [8] | Potency [9] | Potency [10]

CCC1(c2ccccc2)C(=O)NC(=O)NC1=O
inactive: Potency [1] | outcome [2] | Potency [3] | Potency [4] | Potency [5] | Potency [6] | Potency [7] | Potency [8] | Potency [9] | Potency [10]

C#CCN1C(=O)COc2cc(F)c(N3C(=O)C4=C(CCCC4)C3=O)cc21
inactive: Potency [1] | outcome [2] | Potency [3] | Potency [4] | Potency [5] | Potency [6] | Potency [7] | Potency [8] | Potency [9] | Potency [10]

C[C@]1(O)CC[C@H]2[C@@H]3CCC4=CC(=O)CC[C@]4(C)[C@@]3(F)[C@@H](O)C[C@@]21C
active: Potency [9] 12.4 µM
inactive: Potency [1] | outcome [2] | Potency [3] | Potency [4] | Potency [5] | Potency [6] | Potency [7] | Potency [8] | Potency [10]

Nc1ccccc1Cl
inactive: Potency [1] | outcome [2] | Potency [3] | Potency [4] | Potency [5] | Potency [6] | Potency [7] | Potency [8] | Potency [9] | Potency [10]

O=C(O)c1cccc(Cl)c1
inactive: Potency [1] | outcome [2] | Potency [3] | Potency [4] | Potency [5] | Potency [6] | Potency [7] | Potency [8] | Potency [9] | Potency [10]

O=S(=O)(O)C(F)(F)C(F)(F)C(F)(F)C(F)(F)C(F)(F)C(F)(F)F
inactive: Potency [1] | outcome [2] | Potency [3] | Potency [4] | Potency [5] | Potency [6] | Potency [7] | Potency [8] | Potency [9] | Potency [10]

CCN(CC)c1nc(C)cc(OP(=S)(OC)OC)n1
inactive: Potency [1] | outcome [2] | Potency [3] | Potency [4] | Potency [5] | Potency [6] | Potency [7] | Potency [8] | Potency [9] | Potency [10]

CCN(CC)C(C)C(=O)c1ccccc1 (configuration not stated)
inactive: Potency [1] | outcome [2] | Potency [3] | Potency [4] | Potency [5] | Potency [6] | Potency [7] | Potency [8] | Potency [9] | Potency [10]

O=C1CN=C(c2ccccc2)c2cc([N+](=O)[O-])ccc2N1
inactive: Potency [1] | outcome [2] | Potency [3] | Potency [4] | Potency [5] | Potency [6] | Potency [7] | Potency [8] | Potency [9] | Potency [10]

COC(=O)C(c1ccccc1)C1CCCCN1 (configuration not stated)
inactive: Potency [1] | outcome [2] | Potency [3] | Potency [4] | Potency [5] | Potency [6] | Potency [7] | Potency [8] | Potency [9] | Potency [10]

COc1cc2c(cc1OC)[C@@]13CCN4CC5=CCO[C@H]6CC(=O)N2[C@H]1[C@H]6[C@H]5C[C@H]43
inactive: Potency [1] | outcome [2] | Potency [3] | Potency [4] | Potency [5] | Potency [6] | Potency [7] | Potency [8] | Potency [9] | Potency [10]

COc1cc(OC)nc(Sc2cccc(Cl)c2C(=O)O)n1
inactive: Potency [1] | outcome [2] | Potency [3] | Potency [4] | Potency [5] | Potency [6] | Potency [7] | Potency [8] | Potency [9] | Potency [10]

CC(C(=O)c1ccccc1)N(C)C (configuration not stated)
inactive: Potency [1] | outcome [2] | Potency [3] | Potency [4] | Potency [5] | Potency [6] | Potency [7] | Potency [8] | Potency [9] | Potency [10]

O=C(Oc1ccc(Br)cc1)N1CCN2CCC1CC2
inactive: Potency [1] | outcome [2] | Potency [3] | Potency [4] | Potency [5] | Potency [6] | Potency [7] | Potency [8] | Potency [9] | Potency [10]

CCC1(c2ccccc2)C(=O)N=C(O)NC1=O (configuration not stated)
inactive: Potency [1] | outcome [2] | Potency [3] | Potency [4] | Potency [5] | Potency [6] | Potency [7] | Potency [8] | Potency [9] | Potency [10]

OC(c1ccccc1)(c1ccccc1)C1CCNCC1
inactive: Potency [1] | outcome [2] | Potency [3] | Potency [4] | Potency [5] | Potency [6] | Potency [7] | Potency [8] | Potency [9] | Potency [10]

CNC(=O)N(C)c1nc2ccccc2s1
inactive: Potency [1] | outcome [2] | Potency [3] | Potency [4] | Potency [5] | Potency [6] | Potency [7] | Potency [8] | Potency [9] | Potency [10]

COC(=O)c1ccccc1S(=O)(=O)NC(=O)N(C)c1nc(C)nc(OC)n1
inactive: Potency [1] | outcome [2] | Potency [3] | Potency [4] | Potency [5] | Potency [6] | Potency [7] | Potency [8] | Potency [9] | Potency [10]

C[C@@H]1CN(C2CCC(C#N)(c3ccc(F)cc3)CC2)CC[C@]1(C(=O)O)c1ccccc1 (some centres not stated)
inactive: Potency [1] | outcome [2] | Potency [3] | Potency [4] | Potency [5] | Potency [6] | Potency [7] | Potency [8] | Potency [9] | Potency [10]

O=CNC(N1CCN(C(NC=O)C(Cl)(Cl)Cl)CC1)C(Cl)(Cl)Cl (configuration not stated)
inactive: Potency [1] | outcome [2] | Potency [3] | Potency [4] | Potency [5] | Potency [6] | Potency [7] | Potency [8] | Potency [9] | Potency [10]

[O]=[Cd]
inactive: Potency [1] | outcome [2] | Potency [3] | Potency [4] | Potency [5] | Potency [6] | Potency [7] | Potency [8] | Potency [9] | Potency [10]

Cc1cnc[nH]1
inactive: Potency [1] | outcome [2] | Potency [3] | Potency [4] | Potency [5] | Potency [6] | Potency [7] | Potency [8] | Potency [9] | Potency [10]

CC1CCC(=O)O1 (configuration not stated)
inactive: Potency [1] | outcome [2] | Potency [3] | Potency [4] | Potency [5] | Potency [6] | Potency [7] | Potency [8] | Potency [9] | Potency [10]

CC(C)CP(=S)(S)CC(C)C
inactive: Potency [1] | outcome [2] | Potency [3] | Potency [4] | Potency [5] | Potency [6] | Potency [7] | Potency [8] | Potency [9] | Potency [10]

c1cc2c(c(N3CCNCC3)c1)OCCO2
inactive: Potency [1] | outcome [2] | Potency [3] | Potency [4] | Potency [5] | Potency [6] | Potency [7] | Potency [8] | Potency [9] | Potency [10]

c1cc[c]([Hg][c]2ccccc2)cc1
inactive: outcome [2] | Potency [4] | Potency [5] | Potency [8] | Potency [9] | Potency [10]
active: Potency [1] 38.9 µM | Potency [3] 49 µM | Potency [6] 34.7 µM

O=C(NCO)NCO
inactive: Potency [1] | outcome [2] | Potency [3] | Potency [4] | Potency [5] | Potency [6] | Potency [7] | Potency [8] | Potency [10]

CC(Cl)(Cl)[N+](=O)[O-]
inactive: Potency [1] | outcome [2] | Potency [3] | Potency [4] | Potency [5] | Potency [6] | Potency [7] | Potency [8] | Potency [9] | Potency [10]

Nc1c(Br)cc([N+](=O)[O-])cc1[N+](=O)[O-]
inactive: Potency [1] | outcome [2] | Potency [3] | Potency [4] | Potency [5] | Potency [6] | Potency [7] | Potency [8] | Potency [10]

CN(N=O)C(N)=O
inactive: Potency [1] | outcome [2] | Potency [3] | Potency [4] | Potency [5] | Potency [6] | Potency [7] | Potency [8] | Potency [9] | Potency [10]
